# Test results published in PubChem BioAssay (Tox21).
# Records with an inconclusive call do not appear. A call without a number means that no potency is given here. Active and inactive are the calls of the source. The call rests on the fitted dose curve; in most records, active means well fitted activation curve with a large enough effect in the repeat runs; inconclusive means weak or mixed curves, or effect the other way; inactive means no such curve, though single readings can be large or run the other way.
# Assay: qHTS assay to identify small molecule agonists of the retinoic acid receptor (RAR) signaling pathway (AID 1159553)
# Conditions: C3RL4 RARE luciferase reporter, agonist, 6 h; series mostly up to 73.3 µM
# From the text: National Center for Advancing Translational Sciences [NCATS] NIH Chemical Genomics Center [NCGC] U.S. Environmental Protection Agency [EPA] National Institutes of Environmental Health Sciences [NIEHS] National Toxicology Program [NTP] Assay overview: All-trans Retinoic acid (atRA) is the potent natural metabolite of retinol and plays an important role in normal embryonic development and maintenance of cellular phenotype in adult animals. atRA is the activating ligand for the retinoic acid receptors (RARs) which form heterodimers with retinoid X receptors (RXRs) on the retinoic acid response element (RARE). Through activation of the RAR/RXRs nuclear receptors, atRA regulates the transcription of a large number of protein-coding genes and regulatory RNAs. Intracellular levels of atRA are controlled by the retinol signaling pathway (RSP) that regulates the biosynthesis and catabolism of atRA to maintain physiological levels. Chemicals that interfere with the RSP can cause abnormal intracellular levels of atRA and therefore are potential developmental toxicants. To assess compounds for the potential adverse effect on embryonic development through interfering with retinol signaling, a cell-based RARE luciferase reporter gene assay was used. C3RL4 cell line (OARSA/CFSAN/FDA, Laurel, MD) was used to screen Tox21 10K compound library for identifying activators of the RSP.
# Assay Protocol Summary: C3RL4 cells were seeded at 1,000/well in 5 uL of assay medium into white solid 1,536-well tissue culture plates (Greiner Bio-One North America Inc. Monroe, NC) using a Multidrop Combi (Thermo Scientific, Waltham, MA) dispenser. After incubation at 37 C and 5% CO2 for an overnight, 23 nL of compounds dissolved in DMSO, positive control or DMSO only were transferred by a Pintool station (Kalypsys, San Diego, CA). After 6 hr incubation at 37 C and 5% CO2, 5 uL of Amplite Luciferase reagent (AAT Bioquest Inc. Sunnyvale, CA) was added to each assay plate using a Flying Reagent Dispenser (FRD) (Aurora Discovery, San Diego, CA). Luminescence was quantified on a ViewLux plate reader (PerkinElmer, Waltham, MA) after 30 min incubation at room temperature.
# Potency means the concentration at half of the fitted maximal effect.
row,Structure (SMILES),Potency
1,c1cc(CN2CCCCC2)cc(OCCCNc2nc3ccccc3s2)c1,inactive
2,CN(C)C(=O)Nc1ccccc1,inactive
3,COC(=O)c1ccc(C(=O)OC)c(C(=O)OC)c1,inactive
4,O=C(O)C(O)[C@H](O)[C@@H](O)[C@H](O)[C@H](O)CO (stereo not given in full),inactive
5,CCC(C)OC(=O)N1CCCCC1CCO (stereo not given),inactive
6,CC(C)COC(=O)C(C)C,inactive
7,CCCC(C)CO (stereo not given),inactive
8,OC[C@H]1O[C@@H]2O[C@H]3[C@H](O)[C@@H](O)[C@@H](O[C@H]4[C@H](O)[C@@H](O)[C@@H](O[C@H]5[C@H](O)[C@@H](O)[C@@H](O[C@H]6[C@H](O)[C@@H](O)[C@@H](O[C@H]7[C@H](O)[C@@H](O)[C@@H](O[C@H]8[C@H](O)[C@@H](O)[C@@H](O[C@H]9[C@H](O)[C@@H](O)[C@@H](O[C@H]1[C@H](O)[C@H]2O)O[C@@H]9CO)O[C@@H]8CO)O[C@@H]7CO)O[C@@H]6CO)O[C@@H]5CO)O[C@@H]4CO)O[C@@H]3CO,inactive
9,O=C(CCOCCOCCOCCOCCC(=O)Nc1c(I)cc(I)c(C(=O)O)c1I)Nc1c(I)cc(I)c(C(=O)O)c1I,inactive
10,CCO[Si](C)(OCC)OCC,inactive
11,CCCCNc1ccccc1,inactive
12,CCC(=O)c1cccc(Cl)c1,inactive
13,CCCCCC[C@@H](CCC)C(=O)O,inactive
14,CCO[Si](CCCN=C=O)(OCC)OCC,inactive
15,Cc1onc(-c2ccccc2)c1-c1ccc(S(N)(=O)=O)cc1,inactive
16,COc1cc(CCC(C)=O)ccc1O,inactive
17,NC(=O)c1ncn([C@@H]2O[C@H](CO)[C@@H](O)[C@H]2O)c1N,inactive
18,O=[N+]([O-])c1ccc(Oc2ccc([N+](=O)[O-])cc2)cc1,inactive
19,CC12CCC(CC1=O)C2(C)C (stereo not given),inactive
20,CC(=O)NC(Cc1ccccc1)C(=O)O (stereo not given),inactive

row,Structure (SMILES),Potency
1,C[C@H]1O[C@@H](n2cc(F)c(=O)[nH]c2=O)[C@H](O)[C@@H]1O,inactive
2,COCCOC(=O)CC#N,inactive
3,CC(C)c1ccc2oc3nc(N)c(C(=O)O)cc3c(=O)c2c1,2.11 µM (active)
4,CCC(=O)/C=C/c1ccc(OC)cc1,61.1 µM (active)
5,CCCCCCOC(=O)CC(CC(=O)OCCCCCC)(OC(=O)CCC)C(=O)OCCCCCC,inactive
6,OCCCCCCO,inactive
7,c1ccc(SCCSc2ccccc2)cc1,6.06 µM (active)
8,O=S(=O)(O)c1ccccc1O,inactive
9,COc1ccc(N=[N+]([O-])c2ccc(OC)cc2)cc1,0.027 µM (active)
10,COc1ccc(NC(C)=O)cc1,inactive
11,C(=C(c1ccccc1)c1ccccc1)c1ccccc1,inactive
12,CC(C)(O)c1ccccc1,inactive
13,Cc1ccccc1Br,inactive
14,CCCCC1CCCCC(=O)O1 (stereo not given),inactive
15,COc1ccc(COC=O)cc1,inactive
16,CC1=CC(=O)CCC1,inactive
17,Oc1cc(O)c2c(c1)O[C@H](c1ccc(O)c(O)c1)[C@H](O)C2,inactive
18,Cn1ccc2cc3c(cc21)CCN3C(=O)Nc1cccnc1,2.31 µM (active)
19,CCC(=O)Nc1cccc(N)c1,inactive
20,C#CC(C)(O)CC(C)C (stereo not given),inactive
